Structures are written as SMILES. About 83,000 compounds went through this panel and 20% of them were active in at least one assay; those are over-represented in the sample as a whole.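 Each cell line was grown in a 96-well plate and treated with one concentration of compound for 48 hours. Values below 10 were considered active.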 Values without a mark were called inactive. Activity calls are given as the source filed them.

This assay concerns T-47D breast. As to the kind of experiment: NCI-60 one-dose screen, 48 h (100 = growth as untreated, 0 = no growth, -100 = all killed). As to conditions: 10 µM unless noted.
For the compound `O=C(COc1ccc(/C=C2\Oc3ccccc3C2=O)cc1)Nc1nc2c(s1)CCCC2`, the growth was 87%. Take `O=[N+]([O-])c1ccc(OCCO)cc1`: the growth is 101%. With `Cn1cc2c(c1)-c1nc(Nc3ccccc3)ncc1CC2`, the growth is 40.7%. Turning to `CC1=C(SCCC(=O)OC(C[Se]C2=C(C)C(=O)c3ccccc3C2=O)C(=O)NCCCCCC(=O)OCc2ccccc2)C(=O)c2ccccc2C1=O` (centres undefined), the growth was 49.9%. As to `CC/C=C\C/C=C\C[C@H](O)C/C=C1/C(=O)C=C[C@@H]1C/C=C\CCCC(=O)O`, the growth is 14.2%. With `COc1cccc(Nc2nccc(Nc3ccc4[nH]ncc4c3)n2)c1`, the growth was -51.9% (active). Turning to `COc1cccc(-c2nn(-c3ccccc3)cc2-c2ccnc(NCCNC(=O)c3ccccc3)c2)c1`, the growth is 19.4%. `COc1ccccc1CNCCCN1C(=O)c2ccc3c4c(ccc(c24)C1=O)C(=O)N(CCCNCCCCN)C3=O`: the growth was -14.7% (active). In the case of `COc1ccc2cc(-c3cc(OC)c(OC)c(OC)c3)c(=O)oc2c1` it was 56.5%; in that of `NC(=S)Nc1cccc(O)c1`, 106%.

As to `CCCCn1c(=O)c2c(nc3n2CCCN3CCc2ccc(OCC(=O)NCCN(CC)CC)cc2)n(CCCC)c1=O`, the growth is 53.6%. Regarding `COc1cc2c(cc1-c1c(C)noc1C)ncc1nc(C3CCC(F)(F)CC3)n(C3CCC(OC(F)F)CC3)c12` (centres undefined), the growth is 22.5%.

For `CCN1CCN(c2cc(C)nc(NCc3cc(Nc4ccnc5cc(Cl)ccc45)ccc3F)n2)CC1`, the growth is -17.7% (active). `CCCCc1ccc(Nc2ccc(Nc3ccc(CCCC)cc3S(=O)(=O)O)c3c2C(=O)c2ccccc2C3=O)c(S(=O)(=O)O)c1`: the growth was 106%.

The values above are taken from PubChem BioAssay (NCI).
